# Test results from the supplement of paper PMC10849652.
# The full data set covers some 7,900 targets. This sample favours those with a hit. About 0.6% of all pairs of compound and target were hits. A number with no mark means an inactive call.
# How the values were obtained:
# Assay in all cases: log2 fold change, soluble protein after heating vs DMSO (PISA); higher = thermal stabilisation; K562 cells, 10 uM, 30 min; active = over 0.2 and 3.5 SD of the protein, either way, in both replicates (recomputed)
# saracatinib = compound: CN1CCN(CCOc2cc(OC3CCOCC3)c3c(Nc4c(Cl)ccc5c4OCO5)ncnc3c2)CC1 [saracatinib]
# In short: (§1)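 K562 cells at 2×10^6 cells/mL were treated with 10 μM compound for 30 min. Aliquots were heated for 3 min across 48°C-58°C, pooled, and extracted in PBS with 0.5% NP-40 at 4°C; soluble protein was the supernatant after 21,000xg for 90 min. Soluble protein was quantified by TMTpro 16plex LC-MS/MS with channel sums equalised, and reported as log2 fold change in thermal stability against DMSO controls, with values from duplicates.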
# sotrastaurin = compound: CN1CCN(c2nc(C3=C(c4c[nH]c5ccccc45)C(=O)NC3=O)c3ccccc3n2)CC1 [sotrastaurin]
# In short: as §1
# alvocidib = compound: CN1CC[C@H](c2c(O)cc(O)c3c(=O)cc(-c4ccccc4Cl)oc23)[C@H](O)C1 [alvocidib]
# In short: as §1
# Tubastatin A = compound: CN1CCc2c(c3ccccc3n2Cc2ccc(C(=O)NO)cc2)C1 [Tubastatin A]
# In short: as §1
# [1] = compound: CNC(=O)C1=CC=CC=C1NC2=NC(=NC=C2Cl)NC3=C(C=C(C=C3)N4CCOCC4)OC
# In short: as §1
# defactinib = compound: CNC(=O)c1ccc(Nc2ncc(C(F)(F)F)c(NCc3nccnc3N(C)S(C)(=O)=O)n2)cc1 [defactinib]
# In short: as §1
# rucaparib = compound: CNCc1ccc(-c2[nH]c3cc(F)cc4c3c2CCNC4=O)cc1 [rucaparib]
# In short: as §1
# [2] = compound: CNc1nc(-c2ccc3c(N)n[nH]c3c2)cc(N2C[C@@H](C(=O)NC3CCCCC3)CC[C@H]2C)n1
# In short: as §1
# encorafenib = compound: COC(=O)N[C@@H](C)CNc1nccc(-c2cn(C(C)C)nc2-c2cc(Cl)cc(NS(C)(=O)=O)c2F)n1 [encorafenib]
# In short: as §1
# [3] = compound: COC(=O)[C@H](CCSC)NC(=O)C1=C(C=C(C=C1)NC[C@H](CS)N)C2=CC=CC=C2
# In short: as §1
# Chain of UniProt O15067 (O15067 whole entry, looked up): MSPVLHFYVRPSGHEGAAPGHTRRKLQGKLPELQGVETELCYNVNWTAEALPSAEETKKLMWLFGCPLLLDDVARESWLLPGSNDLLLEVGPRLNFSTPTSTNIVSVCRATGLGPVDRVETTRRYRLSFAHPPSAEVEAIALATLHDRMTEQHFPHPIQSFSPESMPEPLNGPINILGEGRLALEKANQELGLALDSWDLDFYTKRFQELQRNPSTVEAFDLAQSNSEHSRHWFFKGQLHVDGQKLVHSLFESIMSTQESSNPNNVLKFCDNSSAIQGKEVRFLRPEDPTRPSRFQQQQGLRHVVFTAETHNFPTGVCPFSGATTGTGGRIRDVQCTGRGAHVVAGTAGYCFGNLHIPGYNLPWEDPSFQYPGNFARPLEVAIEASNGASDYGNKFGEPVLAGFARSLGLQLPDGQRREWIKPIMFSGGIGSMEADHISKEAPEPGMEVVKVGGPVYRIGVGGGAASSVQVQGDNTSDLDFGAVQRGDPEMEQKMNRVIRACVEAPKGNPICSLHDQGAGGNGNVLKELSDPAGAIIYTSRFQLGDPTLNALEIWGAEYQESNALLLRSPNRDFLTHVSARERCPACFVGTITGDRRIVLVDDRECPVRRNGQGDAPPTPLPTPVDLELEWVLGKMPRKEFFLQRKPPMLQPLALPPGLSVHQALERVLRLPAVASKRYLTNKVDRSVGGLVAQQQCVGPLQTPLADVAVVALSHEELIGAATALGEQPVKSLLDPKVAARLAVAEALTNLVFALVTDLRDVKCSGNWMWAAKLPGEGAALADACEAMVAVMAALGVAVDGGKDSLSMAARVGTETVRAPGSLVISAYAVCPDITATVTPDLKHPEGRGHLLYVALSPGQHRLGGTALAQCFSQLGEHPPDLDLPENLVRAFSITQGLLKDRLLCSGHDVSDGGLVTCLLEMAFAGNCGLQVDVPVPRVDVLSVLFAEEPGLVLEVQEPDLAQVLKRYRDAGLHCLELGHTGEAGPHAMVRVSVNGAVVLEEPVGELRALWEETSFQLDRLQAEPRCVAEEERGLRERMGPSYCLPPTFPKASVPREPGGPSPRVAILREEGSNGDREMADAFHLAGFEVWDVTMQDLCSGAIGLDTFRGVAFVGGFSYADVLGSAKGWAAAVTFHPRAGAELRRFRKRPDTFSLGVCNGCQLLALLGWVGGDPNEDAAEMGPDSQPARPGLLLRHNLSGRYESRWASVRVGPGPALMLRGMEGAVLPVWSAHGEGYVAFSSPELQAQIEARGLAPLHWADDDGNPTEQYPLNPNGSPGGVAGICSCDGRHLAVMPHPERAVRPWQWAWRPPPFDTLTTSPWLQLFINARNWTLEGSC
# Chain of UniProt Q8TCG2 (Q8TCG2 whole entry, looked up): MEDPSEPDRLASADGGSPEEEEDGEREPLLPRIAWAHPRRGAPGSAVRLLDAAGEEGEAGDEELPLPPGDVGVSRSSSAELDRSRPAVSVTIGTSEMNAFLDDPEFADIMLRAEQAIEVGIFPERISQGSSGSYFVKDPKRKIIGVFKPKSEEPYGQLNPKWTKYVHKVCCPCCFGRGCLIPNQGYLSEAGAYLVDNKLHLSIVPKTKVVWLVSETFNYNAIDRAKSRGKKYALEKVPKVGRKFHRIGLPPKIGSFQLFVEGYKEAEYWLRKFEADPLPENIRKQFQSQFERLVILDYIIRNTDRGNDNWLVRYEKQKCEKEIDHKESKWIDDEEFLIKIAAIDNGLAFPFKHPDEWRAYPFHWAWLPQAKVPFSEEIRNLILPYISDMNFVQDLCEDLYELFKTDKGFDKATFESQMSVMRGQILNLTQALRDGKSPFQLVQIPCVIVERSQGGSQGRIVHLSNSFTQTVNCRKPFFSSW
# Chain of UniProt Q15054 (Q15054 whole entry, looked up): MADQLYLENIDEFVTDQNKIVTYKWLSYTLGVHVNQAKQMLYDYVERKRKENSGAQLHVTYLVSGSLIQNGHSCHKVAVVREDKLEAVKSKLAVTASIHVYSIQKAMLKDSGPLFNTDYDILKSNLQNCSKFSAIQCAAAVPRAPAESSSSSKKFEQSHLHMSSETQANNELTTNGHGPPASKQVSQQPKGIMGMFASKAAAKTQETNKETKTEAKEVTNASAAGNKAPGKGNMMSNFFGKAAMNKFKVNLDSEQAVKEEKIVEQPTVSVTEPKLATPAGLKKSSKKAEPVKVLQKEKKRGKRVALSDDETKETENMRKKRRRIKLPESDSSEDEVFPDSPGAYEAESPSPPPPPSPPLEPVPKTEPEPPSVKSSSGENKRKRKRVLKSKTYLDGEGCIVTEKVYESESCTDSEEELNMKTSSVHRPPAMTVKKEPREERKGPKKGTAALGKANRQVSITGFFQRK
# Chain of UniProt O00232 (O00232 whole entry, looked up): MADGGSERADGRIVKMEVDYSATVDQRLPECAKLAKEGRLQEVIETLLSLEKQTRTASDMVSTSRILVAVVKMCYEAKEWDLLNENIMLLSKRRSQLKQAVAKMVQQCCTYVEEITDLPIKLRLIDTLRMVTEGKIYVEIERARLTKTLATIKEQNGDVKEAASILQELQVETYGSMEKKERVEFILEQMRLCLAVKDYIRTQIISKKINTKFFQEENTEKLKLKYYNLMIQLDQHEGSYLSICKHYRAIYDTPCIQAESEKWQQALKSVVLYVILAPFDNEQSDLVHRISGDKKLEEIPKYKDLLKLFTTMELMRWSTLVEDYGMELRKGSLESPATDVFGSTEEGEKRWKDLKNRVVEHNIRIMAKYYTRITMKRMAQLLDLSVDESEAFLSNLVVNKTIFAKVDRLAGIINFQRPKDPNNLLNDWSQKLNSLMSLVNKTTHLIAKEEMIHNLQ
# Chain of UniProt O95453 (O95453 whole entry, looked up): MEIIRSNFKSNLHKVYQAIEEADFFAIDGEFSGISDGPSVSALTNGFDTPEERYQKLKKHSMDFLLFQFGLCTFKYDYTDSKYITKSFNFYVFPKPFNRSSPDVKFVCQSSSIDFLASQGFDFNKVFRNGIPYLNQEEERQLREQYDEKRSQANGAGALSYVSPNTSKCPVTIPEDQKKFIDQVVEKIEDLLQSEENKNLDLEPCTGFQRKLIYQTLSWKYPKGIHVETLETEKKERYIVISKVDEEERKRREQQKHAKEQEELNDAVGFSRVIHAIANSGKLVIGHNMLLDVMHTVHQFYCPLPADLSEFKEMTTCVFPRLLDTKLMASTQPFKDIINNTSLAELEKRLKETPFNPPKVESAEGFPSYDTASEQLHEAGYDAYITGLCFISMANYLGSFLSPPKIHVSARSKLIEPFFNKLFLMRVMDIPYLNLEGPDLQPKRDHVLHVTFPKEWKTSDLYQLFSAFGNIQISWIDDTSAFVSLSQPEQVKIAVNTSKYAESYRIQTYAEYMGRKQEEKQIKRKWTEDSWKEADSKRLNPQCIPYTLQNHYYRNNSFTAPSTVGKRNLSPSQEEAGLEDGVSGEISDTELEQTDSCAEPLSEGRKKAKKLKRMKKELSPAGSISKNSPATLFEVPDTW
# Chain of UniProt Q9UG56 (Q9UG56 whole entry, looked up): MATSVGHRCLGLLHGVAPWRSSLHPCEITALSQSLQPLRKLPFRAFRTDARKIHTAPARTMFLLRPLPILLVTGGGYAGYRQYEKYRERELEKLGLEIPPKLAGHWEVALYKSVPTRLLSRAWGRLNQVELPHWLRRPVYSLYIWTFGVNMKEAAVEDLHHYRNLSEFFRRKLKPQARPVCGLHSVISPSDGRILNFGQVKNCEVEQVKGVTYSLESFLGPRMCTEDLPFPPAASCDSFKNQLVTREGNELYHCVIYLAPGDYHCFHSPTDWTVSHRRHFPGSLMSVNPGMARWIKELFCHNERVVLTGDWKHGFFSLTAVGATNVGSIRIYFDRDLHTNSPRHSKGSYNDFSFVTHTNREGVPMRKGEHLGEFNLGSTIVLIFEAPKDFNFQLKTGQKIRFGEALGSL
# Chain of UniProt Q9H300 (Q9H300 whole entry, looked up): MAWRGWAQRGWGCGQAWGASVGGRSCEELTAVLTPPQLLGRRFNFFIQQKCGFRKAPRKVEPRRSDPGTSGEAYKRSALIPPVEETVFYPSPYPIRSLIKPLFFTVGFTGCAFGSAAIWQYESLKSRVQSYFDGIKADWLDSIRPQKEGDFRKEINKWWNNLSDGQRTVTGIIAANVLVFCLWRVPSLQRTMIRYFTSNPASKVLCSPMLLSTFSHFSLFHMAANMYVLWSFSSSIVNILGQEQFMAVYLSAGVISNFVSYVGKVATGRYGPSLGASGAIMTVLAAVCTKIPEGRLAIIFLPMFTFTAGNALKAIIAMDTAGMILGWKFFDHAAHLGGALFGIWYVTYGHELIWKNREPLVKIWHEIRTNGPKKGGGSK
# Chain of UniProt Q13362 (Q13362 whole entry, looked up): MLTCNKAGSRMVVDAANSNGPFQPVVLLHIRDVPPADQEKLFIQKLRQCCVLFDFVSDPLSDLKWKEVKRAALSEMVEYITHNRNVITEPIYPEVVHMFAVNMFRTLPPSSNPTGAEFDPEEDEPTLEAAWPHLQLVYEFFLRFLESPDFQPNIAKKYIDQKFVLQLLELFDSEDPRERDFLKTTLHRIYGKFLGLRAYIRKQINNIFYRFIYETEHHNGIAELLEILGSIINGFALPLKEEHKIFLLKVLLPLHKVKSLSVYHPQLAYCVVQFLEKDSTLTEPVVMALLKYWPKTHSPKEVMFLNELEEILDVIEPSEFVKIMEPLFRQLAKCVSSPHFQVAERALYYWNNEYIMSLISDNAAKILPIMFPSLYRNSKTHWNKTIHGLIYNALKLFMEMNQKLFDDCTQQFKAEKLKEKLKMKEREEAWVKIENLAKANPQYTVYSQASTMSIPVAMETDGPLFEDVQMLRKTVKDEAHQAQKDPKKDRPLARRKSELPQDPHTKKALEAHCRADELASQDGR
# Chain of UniProt O00625 (O00625 whole entry, looked up): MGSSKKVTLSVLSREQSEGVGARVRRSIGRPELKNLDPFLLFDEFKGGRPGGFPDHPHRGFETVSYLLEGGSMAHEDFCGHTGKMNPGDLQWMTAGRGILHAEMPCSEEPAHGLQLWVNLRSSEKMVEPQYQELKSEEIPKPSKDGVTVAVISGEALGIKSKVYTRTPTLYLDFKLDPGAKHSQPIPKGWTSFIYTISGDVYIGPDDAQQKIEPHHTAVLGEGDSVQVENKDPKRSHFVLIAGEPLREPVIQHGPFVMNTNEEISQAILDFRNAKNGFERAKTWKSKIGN
Target,log2 fold change (saracatinib),log2 fold change (sotrastaurin),log2 fold change (alvocidib),log2 fold change (Tubastatin A),log2 fold change [1],log2 fold change (defactinib),log2 fold change (rucaparib),log2 fold change [2],log2 fold change (encorafenib),log2 fold change [3]
POLA2 (UniProt Q14181),0.035,-0.055,-0.15,0.051,0.096,-0.254,-0.125,0.039,0.06,-0.038
PLD3 (UniProt Q8IV08),0.034,0.013,-0.024,0.004,0.016,-0.005,-0.094,-0.037,0.007,0.009
PPID (UniProt Q08752),-0.137,-0.178,-0.069,0.051,0.044,-0.101,0.135,0.042,0.142,-0.052
PSMC3 (UniProt P17980),-0.043,-0.035,0.058,0.011,0,0.06,0.033,0.003,0.026,0.004
PARN (UniProt O95453),-0.013,-0.008,-0.118,-0.017,0.02,-0.141,0.079,-0.022,0.04,0.014
PSMD3 (UniProt O43242),-0.06,-0.015,0.022,0.016,0.007,0.083,0.037,0.051,0.031,0.003
PTGR2 (UniProt Q8N8N7),0.021,0.009,0.015,0.046,-0.052,-0.025,0.007,0.136,-0.107,-0.043
PSMD12 (UniProt O00232),-0.024,-0.029,0.026,0.04,0.033,0.048,0.014,0.054,0.031,-0.032
PRKAR1B (UniProt P31321),-0.137,-0.02,0.128,0.035,0.247,0.117,0.029,0.047,0.056,-0.067
POLR2K (UniProt P53803),-0.024,0.032,0.14,-0.031,-0.057,0.034,0.039,-0.047,-0.174,-0.063
PSMD13 (UniProt Q9UNM6),-0.073,0,0.061,0.038,0.027,0.068,0.024,0.043,0.063,0.003
PARL (UniProt Q9H300),0.056,0.019,0.026,-0.053,0.025,-0.011,-0.005,-0.052,0.029,0.015
PFAS (UniProt O15067),-0.043,0,-0.066,0.046,-0.324 (active),-0.029,0,0.251,0.011,-0.075
PRG4 (UniProt Q92954),0.008,0.136,0.007,0.004,0.14,0.055,-0.072,0.031,0.001,-0.109
POP1 (UniProt Q99575),0.077,-0.01,-0.049,0.026,-0.002,-0.055,0.014,0.014,0.006,0.016
PTRHD1 (UniProt Q6GMV3),-0.057,0.061,-0.062,0.052,0.025,0,-0.015,-0.022,-0.064,0.003
PRPF31 (UniProt Q8WWY3),-0.093,-0.15,-0.193,0.144,-0.033,-0.456 (active),-0.068,0.033,0.011,-0.037
PPIL2 (UniProt Q13356),-0.02,-0.096,-0.093,0.069,-0.023,-0.194,0.073,0.067,0.047,-0.065
PLBD1 (UniProt Q6P4A8),0.024,0.071,-0.017,-0.013,0.054,0.023,0.034,0.001,0.001,0
PTP4A2 (UniProt Q12974),-0.038,0.107,-0.332 (active),0.057,-0.1,-0.213,-0.143,-0.066,0.008,0.117
PRMT7 (UniProt Q9NVM4),-0.02,-0.124,-0.219,0.088,0.004,-0.086,0.008,0.031,0.112,-0.04
PNPLA4 (UniProt P41247),-0.267,-0.091,-0.02,0.007,0.058,-0.047,0,0.17,-0.343,-0.011
POLD1 (UniProt P28340),0.018,-0.052,-0.121,0.055,-0.01,-0.115,-0.004,-0.004,0.131,-0.029
PRKACA (UniProt P17612),0.002,-0.117,-0.012,0.054,-0.104,-0.015,0.061,0.077,0.01,0.072
PIR (UniProt O00625),0.025,-0.01,-0.068,-0.284 (active),-0.002,-0.09,0.045,0,-0.045,0.012
PPP2R5C isoform 5 (UniProt Q13362),0.007,-0.018,-0.045,0.014,-0.02,-0.044,-0.019,0.023,0.126,-0.042
POLD3 (UniProt Q15054),-0.035,-0.131,-0.229,0.137,0.01,-0.225,0.018,0.042,0.082,-0.047
PI4K2B (UniProt Q8TCG2),-0.067,0.04,-0.05,0.028,-0.016,0.003,0.097,-0.096,-0.148,-0.099
PISD (UniProt Q9UG56),-0.095,0.061,0,0.019,0.026,-0.054,0.06,0.252 (active),0.063,0.028
PSMD2 (UniProt Q13200),-0.047,-0.029,0.048,-0.014,-0.033,0.061,0.035,0.01,0.051,0.012
